Data: PubChem BioAssay AID720568 (Broad Institute, 2013)
Measured potencies and affinities stand elsewhere. Active and inactive are the calls of the source. How the calls were made is not given here.

Assay: toxicity toward HepG2 hepatoma cells – cell-based, dry powder samples, cytotoxicity control, dose response (AID 720568)
Conditions: plate reader; series mostly up to 15 µM

For `COc1ccc(CSc2nnc(-c3ccccc3)o2)cc1`, the outcome was “inactive”.

For `c1ccc(CSc2nnc(-c3ccccc3)o2)cc1`, the outcome was “inactive”.
